# Sampled rows, rich in hits. Any-hit rate of the full collection: about 9.2%.
# SMN2 splice up: increases expression of the SMN2 splice variant | HEK293 SMN2-luciferase splicing reporter, luminescence, 30-36 h | Potency, µM (titrated, usually from 46.1 µM), without a hit: at the highest dose activity change, positive = activation, hits mostly activators | hit rate 2.8% among 210,000 | AID 1458; also: % of control where 0% means no effect; nearly all actives have a fitted effect of over 55% in size
#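 qHTS luciferase splicing reporter: luminescence rises when SMN2 exon 7 is included in transfected HEK293 cells. Compound exposure lasted 30-36 h at 37C, with 4.5 mM final sodium butyrate as control, followed by a ONE-Glo read.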
# ELG1 DNA repair: inhibitors of ELG1-dependent DNA repair in HEK293T cells | Potency, µM (doses to about 46.1 µM), inactives show top-dose activity change, negative = inhibition, usual class: inhibitors | HEK293T ELG1-luciferase reporter, luminescence, 16 h; DNA damage induced by 5-fluorouridine | hit rate 2.3% among 330,000; also: % is scaled to controls: 0 for no effect and ±100 for the full control effect; nearly all actives have a fitted effect of over 55% in size
#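 Cells (2,000 per well) received 5-fluorouridine plus test compound or DMSO and were incubated 16 hr at 37 °C, 5% CO2. Luciferase activity was read by luminescence 30 min after ONE-Glo addition; signal suppression marked inhibition of damage-induced ELG1 function.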
# FLuc modulator: counter-screen for miR-21 project: firefly luciferase inhibitors or activators; P08659; purified FLuc, Km substrates, luminescence inhibition; Potency, µM (titrated, usually from 57.5 µM), inactives show top-dose activity change, negative = inhibition, hits mostly inhibitors; hit rate 6.9% among 360,000;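 also: plate controls were vehicle for no effect and reference inhibitor for full effect; nearly all actives have a fitted effect of over 55% in size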
# Target sequence (P08659 whole entry, looked up): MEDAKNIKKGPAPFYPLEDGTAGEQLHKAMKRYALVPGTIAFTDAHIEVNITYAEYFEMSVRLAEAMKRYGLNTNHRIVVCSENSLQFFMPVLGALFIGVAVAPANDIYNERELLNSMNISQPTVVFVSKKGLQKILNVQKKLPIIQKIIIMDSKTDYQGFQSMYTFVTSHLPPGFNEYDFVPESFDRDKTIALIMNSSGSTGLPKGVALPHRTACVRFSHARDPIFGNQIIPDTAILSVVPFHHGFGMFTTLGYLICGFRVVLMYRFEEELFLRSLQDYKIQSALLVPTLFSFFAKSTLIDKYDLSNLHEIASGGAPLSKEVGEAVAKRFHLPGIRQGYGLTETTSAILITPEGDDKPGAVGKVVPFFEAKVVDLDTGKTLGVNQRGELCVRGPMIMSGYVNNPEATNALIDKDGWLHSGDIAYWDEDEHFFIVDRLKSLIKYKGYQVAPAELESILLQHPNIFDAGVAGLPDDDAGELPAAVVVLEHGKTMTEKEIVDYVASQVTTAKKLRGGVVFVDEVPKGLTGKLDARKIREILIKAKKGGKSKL
#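 Purified P. pyralis luciferase (10nM final) with 10uM D-luciferin and 10uM ATP (Km levels) in 50mM Tris acetate pH 7.5, 10mM Mg acetate, 0.01% Tween-20, 0.05% BSA; qHTS 6-point titration, ~60 µM downward; luminescence read.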
# Rab9 prom act: Rab9 promoter activation. Huh7 Rab9 promoter-luciferase reporter, luminescence, 24 h. Potency, µM (titrated, usually from 9.22 µM), for inactives: top-dose activation, negative = inhibition, hits mostly activators. hit rate 2.8% among 320,000; also: % of control where 0% means no effect; nearly all actives have a fitted effect of over 60% in size
#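 Huh7 reporter line, Rab9 promoter upstream of luciferase. Compound exposure 24 h at 37 °C in reduced-serum medium with 10% FBS. Read-out: luminescence.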
# ELG1 genotox: induces genotoxicity in HEK293T cells with luciferase-tagged ELG1; HEK293T ELG1-luciferase reporter, luminescence, 16 h; Potency, µM (doses to about 46 µM), for the others: at the highest dose activity change, positive = activation, hits mostly activators; hit rate 1.3% among 330,000; AID 504466; also: % of control where 0% means no effect; nearly all actives have a fitted effect of over 60% in size
#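 Step 1: seed 2,000 HEK293T ELG1-luciferase cells per well. Step 2: add compound or DMSO, incubate 16 hr at 37 °C. Step 3: ONE-Glo, 30 min at room temperature, read luminescence.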
# NPC1 promoter act: activates the NPC1 promoter. Huh7 NPC1 promoter luciferase reporter, 24 h. Potency, µM (titrated, usually from 9.22 µM), without a hit: at the top dose activation, most hits filed as activators. hit rate 2.4% among 320,000; also: % of control where 0% means no effect; nearly all actives have a fitted effect of over 60% in size
#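 Compounds in DMSO were transferred onto Huh7 NPC1-luciferase reporter cells pre-incubated 2 h; after 24 h at 37 °C, Amplite reagent was dispensed and luminescence recorded 10 min later.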
# * hit, by the source's call; ? = inconclusive; . = no result shown; [ ] = dose if it differs, or a comment. Calls follow the shape of the dose curve; as a rule, active = well fitted curve in the direction sought with a large enough effect; inconclusive = small, poorly fitted or top-dose-only effect, or another doubt; inactive = no such curve, though single readings can be large; an effect the other way counts as inactive or inconclusive. Potency is read from the fitted curve at half-maximal effect.
SMILES,SMN2 splice up,ELG1 DNA repair,FLuc modulator,Rab9 prom act,ELG1 genotox,NPC1 promoter act
COc1ccccc1NC(=O)C1CCN(S(=O)(=O)c2cn(C)cn2)CC1,.,.,-6%,.,.,.
O=C(CSCCO)Nc1ccc(C2CCCCC2)cc1,-12%,?,12µM*,-6%,?,-5%
Cc1cccc(C(=O)NCC(=O)NC(C)c2ccc(-n3ccnc3)cc2)c1 (configuration not stated),.,-1%,3%,-5%,3%,-3%
CC1(C)CC(=O)C2=C(C1)NC1=C(C(=O)c3ccccc31)C2c1ccccc1 (configuration not stated),-3%[1.84 µM],26µM*,-16%,1%,-7%,-3%
CCOc1ccc2nc(NC(=O)CS(=O)(=O)c3ccc(Cl)cc3)sc2c1,.,.,-3%,.,.,.
Cc1nn(-c2ccccc2)c2c1C(c1ccc([N+](=O)[O-])cc1)C(C#N)=C(N)O2 (configuration not stated),.,0%,3%,-1%,0%,-4%
Nc1nnc(SCC(=O)N2CCc3ccccc3C2)s1,10%,29%,-7%,22%,7%,-1%
CC(=O)c1c(C(C)=O)c(C)n(-c2ccc(O)cc2)c1C,-9%,.,5%,.,.,.
Cc1cnc(NC(=O)CC2OC(=O)c3ccccc32)s1 (configuration not stated),.,13%,2%,-3%,-1%,-1%
CN1/C(=C\C(=O)c2cccs2)Sc2ccccc21,.,?,1.5µM*,3.5µM*,?,?
Cc1ccccc1C(=O)O/N=C(\N)c1ccccc1,.,?,0.17µM*,0.79µM*,1.6µM*,3.5µM*
O=C(CCNC(=O)c1ccc([N+](=O)[O-])cc1)NCCC1=CCCCC1,.,0%,-2%,-3%,-3%,-5%
O=C(O)CCCC(=O)Nc1cccc(C(=O)Nc2ccccc2C(=O)O)c1,.,-4%,?,-7%,2%,-1%
COc1ccc(NC(=O)NC23CC4CC(CC(C4)C2)C3)cc1OC,-26%,8%,?,1%,-2%,2%
O=C(OC1CCCCC1=O)c1ccc(F)c(S(=O)(=O)N2CCOCC2)c1 (configuration not stated),.,-1%,0%,-3%,4%,-2%
O=C(CSc1nc2ccccc2c(=O)n1NC(=O)Cc1ccccc1)NCc1ccccc1,-18%,-8%,2%,0%,-6%,2%
COc1cc(NC(=O)c2cc3nc(-c4ccccc4)cc(-c4ccccc4)n3n2)cc(OC)c1OC,-2%,10µM*,4%,-1%,-6%,-1%
CCOC(=O)c1ccc(NC(=S)Nc2ccccn2)cc1,12%,?,-19%,25%,15µM*,?
O=C(NC1CCCC1)c1n[nH]c2ccccc12,.,?,24µM*,2.8µM*,?,3.2µM*
CCOC(=O)C1=C(O)/C(=C\c2cc(C)n(-c3ccc(F)cc3)c2C)N=C1C,-19%,-1%,?,-1%,16%,0%
CC(C(=O)Nc1ccc(O)cc1)c1cccc(C(=O)c2ccccc2)c1 (configuration not stated),-30%,16µM*,-6%,-8%,-5%,-8%
N#Cc1ccccc1CSc1nnc(-c2ccccc2)o1,11µM*,.,3.8µM*,.,.,.
CCOCc1c(C(=O)Nc2ccccc2N2CCN(C)CC2)oc2ccccc12,.,?,0%,3%,-11%,-2%
O=C(CCc1nnc(-c2ccsc2)o1)N1CCc2c(Cl)cccc2C1,.,?,17µM*,?,?,19%
O=C(c1cc2c(s1)CCCCC2)N1CCN(c2ncccn2)CC1,2%,19%,-2%[2.3 µM],10%,2%,8%
SMILES,SMN2 splice up,ELG1 DNA repair,FLuc modulator,Rab9 prom act,ELG1 genotox,NPC1 promoter act
O=C(O)Cc1ccc(NC(=O)c2cnccn2)cc1,-7%,11%,?,0%,0%,-1%
CC12CCC(C(=O)N/N=C/c3ccc(O)cc3O)(OC1=O)C2(C)C (configuration not stated),.,13µM*,-3%,-21%,11%,-14%
CC1(C)CC(=O)C2=C(C1)Nc1cc(Cl)ccc1S2,.,23µM*,-9%,-7%,-5%,-2%
Cc1ccc(-c2noc(CCC(=O)NCCN3CCc4ccccc4C3)n2)cc1,-5%,-20%,-14%,-10%,-9%,1%
COc1ccc(C2=NN(C(=O)CCC(=O)O)C(c3ccc(OC)cc3)C2)cc1 (configuration not stated),.,11%,-6%,-4%,-1%,-20%
COC(=O)c1ccccc1S(=O)(=O)Oc1ccc(-c2ccc(C(=O)O)cc2)cc1,.,8%,-14%,6%,3%,11%
COc1ccc(-c2nnc(N(C)C(=O)c3cccnc3)s2)cc1,16%,?,13µM*,?,?,?
COc1ccc(C(=O)Nc2cccc(C)c2)cc1,11µM*,?,3.4µM*,1.3µM*,?,1.3µM*
CCCc1cc(C(=O)Nc2ccc(C(C)=O)cc2)no1,-34%,?,?,17%,?,8%
c1ccc2c(Nc3nc(N4CCOCC4)c4ccccc4n3)cccc2c1,-60%,23µM*,?,-4%,-3%,0%
COc1ccc(/C(C#N)=C/c2ccccn2)cc1,.,?,4.8µM*,1.4µM*,?,2µM*
COc1ccccc1/C=N/N1C(=O)C(CC(=O)Nc2ccc([N+](=O)[O-])cc2OC)SC1=Nc1cccc(C)c1C (configuration not stated),-15%,5.8µM*,0%,-21%,-7%,-13%
Cc1ccccc1OCc1nc2ccccc2n1C,.,?,8.5µM*,4µM*,?,3.2µM*
CC(C)(C)c1ccc(C(=O)c2c[nH]c(C(=O)NCc3cccnc3)c2)cc1,-6%,-20%,7.6µM*,24%,-5%,17%
CCC1CCCCN1C(=O)c1ccc(OC2CCN(C(=O)C3CC3)CC2)cc1 (configuration not stated),.,?,1%,-27%,?,-20%
Cc1ccc(-c2nn3c(=O)cc(CN4CCN(C(=O)Nc5cc(Cl)ccc5C)CC4)nc3s2)cc1,.,.,-7%,.,.,.
CC1CCN(C(=O)C(C)Sc2nc(-c3ccccc3)cc(C(F)(F)F)n2)CC1 (configuration not stated),-20%,?,-7%,-2%,-11%,-5%
Nc1nc(NC(=O)c2ccccc2)nn1-c1ccccc1,?,?,?,28%,?,23%
Cc1ccc(-n2nnc(-c3nccn3C)n2)cc1,.,?,1.3µM*,0.35µM*,1.8µM*,0.5µM*
COc1cc(N=c2ssnc2Cl)c(OC)cc1Cl,0%,?,17µM*,1%,-3%,-1%
CC(C)(C)c1cc(NC(=O)c2ccc(OC3CCCC3)cc2)no1,-18%,?,?,19%,0%,23%
Cc1cc(C)c(NC(=O)c2ccccc2C(=O)c2ccccc2)c(C)c1,15%,?,2%,-5%,-2%,-3%

# Assay outcomes: PubChem BioAssay, National Center for Advancing Translational Sciences (NCATS)
